Screening results from PubChem.
SW480 rereplic – inducers of DNA re-replication in SW480 colon cancer cells; SW480 DNA re-replication, Hoechst DNA content imaging, 48 h; Potency, µM (series often up to 46.1 µM), for the others: at the highest dose re-replication activation, actives largely listed as activators; 340,000 compounds, 1.8% hits; AID 624297; also: % of control where 0% means no effect; nearly all actives have a fitted effect of over 55% in size
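Image-based read-out: total Hoechst fluorescence of nuclei (405 nm excitation, 500-530 nm emission), with hits raising the fraction of high-intensity nuclei. SW480 colon cells incubated 48 hr with compounds at 37 C.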
KB-V1 cytotox – KB-V1 MDR subline cytotoxicity | 400,000 compounds, 3.4% hits | KB-V1 MDR cells viability, CellTiter-Glo, 72 h | AID 1347076 | Potency, µM (doses to about 46.1 µM), most hits filed as cytotoxic; also: % is scaled to controls: 0 for no effect and ±100 for the full control effect; nearly all actives have a fitted effect of over 60% in size
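Cells of the MDR subline KB-V1 are plated, dosed with compound at multiple concentrations, and incubated 72 h at 37 degrees C; CellTiter-Glo is then added and luminescence read after 10 min.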
HT1080-NT tox – kills 2HG-producing HT-1080-NT fibrosarcoma cells | Potency, µM (top dose mostly 46.1 µM), for inactives: at the highest dose activity, negative = less viability, most hits filed as cytotoxic | 360,000 compounds, 1.6% hits | HT-1080-NT fibrosarcoma viability, CellTiter-Glo ATP luminescence, 48 h;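 also: NT is the 2HG producing partner of a matched IDH1 knockdown line; 0% = DMSO-treated cells and -100% = media-only wells without cells; nearly all actives have a fitted effect of over 55% in size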
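HT-1080-NT fibrosarcoma cells (2HG-overproducing), 750 cells/well in RPMI with 5% FBS, dosed after 2 h and incubated 48 h at 37C. CellTiter-Glo luminescence normalized to DMSO and no-cell wells; concentration-response curves fitted and classed.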
HT1080 IDH1KD tx – HT-1080 IDH1 knockdown cell toxicity (counter line). AID 686971. Potency, µM (titrated, usually from 46.1 µM), inactives show top-dose activity, negative = toxicity, most hits filed as cytotoxic. 360,000 compounds, 2% hits. HT-1080 IDH1 knockdown viability, ATP luminescence, 48 h;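 also: 0% = DMSO wells and -100% = cell-free medium wells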
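Cytotoxicity counter-line: IDH1KD HT-1080, 48 h, CellTiter-Glo. Curves classed by r2, magnitude and activity.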
KB-3-1 tox – KB-3-1 parental cell cytotoxicity | KB-3-1 viability, CellTiter-Glo ATP luminescence, 72 h | 400,000 compounds, 1.4% hits | Potency, µM (series often up to 46.1 µM), hits mostly cytotoxic; also: % is scaled to controls: 0 for no effect and ±100 for the full control effect; nearly all actives have a fitted effect of over 60% in size
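Cytotoxicity measured as CellTiter-Glo luminescence after 72 h at 37 C. Compound titrations were pinned onto drug-naive KB-3-1 parental adenocarcinoma cells grown in DMEM with 10% FBS, and normalized data fitted to concentration-response curves.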
MCF10A rerep – inducers of DNA re-replication in MCF 10A breast cells | MCF 10A DNA re-replication, Hoechst nuclear intensity, 48 h | Potency, µM (series often up to 46.1 µM), for inactives: top-dose activity, positive = re-replication, hits mostly activators | 350,000 compounds, 2.9% hits | AID 624296; also: % of control where 0% means no effect; nearly all actives have a fitted effect of over 50% in size
Starred values were filed as active, the others as inactive; i = inactive; ? = inconclusive; . = not tested or not shown; ! = repeats disagree; [ ] = remark or other dose. Compounds with a hit are over-represented: about 7.9% of the library has one in this group of screens. Calls follow the shape of the dose curve; as a rule, active = well fitted curve in the direction sought with a large enough effect; inconclusive = small, poorly fitted or top-dose-only effect, or another doubt; inactive = no such curve, though single readings can be large; an effect the other way counts as inactive or inconclusive. Potency is read from the fitted curve at half-maximal effect.

SMILES	SW480 rereplic	KB-V1 cytotox	HT1080-NT tox	HT1080 IDH1KD tx	KB-3-1 tox	MCF10A rerep
COc1ccccc1NS(=O)(=O)c1cc(NC(=O)Nc2ccccc2)ccc1N1CCCCC1	2.1%	?	4.2%	6.6%	i	1.0%
CN(C(=O)CCCN1C(=O)c2ccccc2C1=O)C1CCCCC1	-4.9%	11.6µM*	19.6%	18.5%	i	4.2%
CC(C)(C)CC(=O)N1CCN(Cc2ccc3c(c2)OCO3)CC1	-6.4%[9.22 µM]	i	4.4%	8.9%	i	-9.6%
CC(C)C(NC(=O)c1ccc(Cl)cc1)C(=O)NC1=NCCS1 (configuration not stated)	-6.6%	20.6µM*	-1.2%	0.4%	i	4.2%
NCCc1c(C(=O)O)[nH]c2ccc([N+](=O)[O-])cc12	0.1%	10.3µM*	1.7%	25.5%	?	1.3%
Cc1cccc(C(=O)Nc2cccc(NC(=O)c3ccccc3)c2)c1	-2.1%[9.22 µM]	i	-19.8%	-22.0%	i	-0.1%
CCOC(=O)c1c(-c2ccccc2)csc1NC(=O)/C(C#N)=C/c1ccc(OC)c(OC)c1	2.2%	i	12.0%	14.6%	i	?
Cc1ccc(NC(=O)C2CCN(S(=O)(=O)c3ccc4c(c3)CC(C)N4C(=O)C3CCC3)CC2)nc1 (configuration not stated)	6.8%	?	-25.8%	?	?	20.8%
CCOC(=O)c1c(SCCN2CCCC2)n(-c2ccccc2)c(=S)n(-c2ccccc2)c1=O	6.51µM*	i	?	7.31µM*	i	4.61µM*
Cc1ccc(C)c(S(=O)(=O)Nc2ccc3scnc3c2)c1	?	i	?	11.6µM*	i	?
CCOc1ccc(C(CCc2ccccc2)NC(=O)c2ccccc2)cc1OCC (configuration not stated)	0.3%	9.2µM*	-6.6%	?	i	-3.8%
CCC1C/C(=C\c2cccnc2)C(=O)/C(=C/c2cccnc2)C1 (configuration not stated)	.	?	?	?	3.66µM*	?
CCOC(=O)c1ccc(N2CCN(C(=O)c3ccccc3)CC2)c(NC(=O)c2ccco2)c1	-8.5%	i	-1.6%	-3.6%	i	2.3%
CCN(CC)c1c([N+](=O)[O-])ncn1C	-4.0%	i	9.9%	11.9%	i	1.3%
O=C1S/C(=C/c2ccc(N3CCOCC3)o2)C(=O)N1Cc1c(F)cccc1Cl	?	i	-12.1%	-18.8%	i	?
COc1ccc(COC(=O)c2ccc(S(=O)(=O)N3CCC(C)CC3)cc2)cc1	-6.9%	i	2.7%	2.8%	?	16.4µM*
Cc1ccc(Cn2c(=N)n(CC(=O)c3ccccc3)c3ccccc32)cc1	?	?	-27.5%	?	i	?
O=C(Cn1cnc2c(nnn2Cc2ccc(F)cc2)c1=O)N1CCN(c2ccccc2)CC1	-13.2%	9.2µM*	-2.1%	5.0%	i	8.7%
CC(C)(C(=O)O)c1ccc(C(O)CCCN2CCC(C(O)(c3ccccc3)c3ccccc3)CC2)cc1 (configuration not stated)	-55.3%	.	13.9%	-4.9%	.	-2.3%
N#Cc1nnn2c1nc(N)c1c(Cl)cccc12	.	0.581µM*	19.0%	23.2%	1.3µM*	.
CN(C)c1ccc(C=c2c3ccccc3n3c2cc(-c2ccccc2)[n+]3C)cc1	?	16.4µM*	?	20.6µM*	?	-9.0%
Oc1cn2c(n1)Nc1ccc(Cl)c(Cl)c1C2	2.0%	.	.	.	.	0.7%
O=C(NNc1ccccc1)C(=O)NNS(=O)(=O)c1ccc([N+](=O)[O-])cc1	-10.8%	i	2.06µM*	5.8µM*	?	-3.5%
COc1cc(SC#N)ccc1N=Cc1c(C)[nH]n(-c2ccc(Cl)cc2)c1=O	2.0%	i	-14.6%	-9.3%	?	3.6%
COC(=O)c1cc(NC(=O)CN(c2ccccc2)S(=O)(=O)N(C)C)ccc1Cl	.	i	.	.	?	.
SMILES	SW480 rereplic	KB-V1 cytotox	HT1080-NT tox	HT1080 IDH1KD tx	KB-3-1 tox	MCF10A rerep
Cn1cc(CCC(=O)NCCCc2ccccc2)c2ccccc21	-4.6%	i	20.6%	23.5%	i	3.6%
COCCn1c(SCc2ccc(F)cc2)nc2c1c(=O)[nH]c(=O)n2C	7.6%	i	-14.8%	0.8%	i	0.461µM*
CCn1nc(NC(=O)c2ccco2)c2cc3cc(C)ccc3nc21	18.4µM*	?	-0.5%	0.2%	i	?
Cc1ccc(C(=O)c2oc3ccccc3c2NC(=O)c2cc(=O)c3cc(C)ccc3o2)cc1	.	i	.	.	?	.
Cc1ccn2c(NC(=O)C(C)(C)Oc3ccc(Cl)cc3)c(-c3cccs3)nc2c1	0.4%	i	?	?	25.9µM*	?
CS(=O)(=O)N(CC(=O)N1CCN(Cc2ccc3c(c2)OCO3)CC1)C1CCCCC1	-5.8%	20.6µM*	-2.0%	-1.3%	i	-4.6%
CC(C)(CNC(=O)CC1C(=O)NCCN1Cc1cccc(F)c1F)N1CCOCC1 (configuration not stated)	-21.4%	?	?	?	i	-0.3%
Cc1nc2ccccn2c1C(=O)N/N=C/c1ccccc1	-3.2%	i	-1.4%	-1.6%	i	6.9%
CCCNC(=O)c1ccc(COc2ccc(C(C)(C)C)cc2)o1	8.7%	i	?	-18.9%	i	?
Cc1ccc(-c2nc3c4ccccc4n(CC(=O)NCc4ccc(F)cc4)c(=O)n3n2)cc1	.	?	.	.	i	.
Cc1cc(C(c2nnnn2Cc2ccccc2)N2CCOCC2)c(C)n1-c1ccc2c(c1)OCO2 (configuration not stated)	-4.0%	i	?	10µM*	i	-1.9%
CC1CN(Cc2cc(=O)oc3cc(O)ccc23)CC(C)O1 (configuration not stated)	-20.6%	i	1.2%	-2.0%	i	-56.4%
CC(=O)c1cc(Cl)ccc1OCc1cccc(S(=O)(=O)N2CCOCC2)c1	-13.5%	18.4µM*	0.2%	2.1%	i	12.9%
CCN(CC)CCCCN1c2ccccc2Sc2ccccc21	18.4µM*	?	18.4µM*	23.1µM*	?	25.9µM*
Cn1c(N2CCN(S(=O)(=O)c3ccc(F)cc3)CC2)nc2ccccc21	3.1%	?	-16.6%	-20.0%	i	17.0%
CCn1c(N2CCN(S(=O)(=O)c3ccccc3C(F)(F)F)CC2)nc2ccccc21	10.5%	18.4µM*	?	-26.1%	i	?
C=CCN(Cc1ccc(Cl)s1)C(=O)c1ccc(F)c(S(=O)(=O)N2CCOCC2)c1	-5.6%	i	3.5%	6.8%	i	?
CCC(C)n1c(=N)c(C(=O)NC2CCCCC2)cc2c(=O)n3cc(C)ccc3nc21 (configuration not stated)	.	?	.	.	i	.
Cc1ccc(NS(=O)(=O)c2ccc3c(c2)c(=O)n(C)c(=O)n3C)cc1F	?	?	16.4µM*	?	18.4µM*	23.3%
